Source: article PMC7862700, “An all-to-all approach to the identification of sequence-specific readers for epigenetic DNA modifications on cytosine”

What was measured:
Assay in all cases: DAPPL (digital affinity profiling via proximity ligation, sequencing); 10 mM Tris-HCl pH 7.5, 50 mM NaCl, 1 mM DTT, 4% glycerol, room temperature, 30 min; GST-TFs on glutathione beads, 16-mer random dsDNA library, 0.1% formaldehyde crosslink after washing; high values mean tight binding
Conditions in all cases: protein: recombinant; tags: N-terminal GST; dsDNA, one strand shown
ETV1 = ETV1 (Homo sapiens, UniProt P50549 1-477)
Outline: (§1)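 Human transcription factors were made in yeast as GST fusions, captured on glutathione beads and barcoded with DNA. With a tag-only sample included, the pool was incubated with 200 nmole of a random double-stranded 16-mer DNA library in Tris/NaCl/DTT/glycerol buffer at room temperature for 30 min, then crosslinked with 0.1% formaldehyde after washing, ligated by proximity, amplified and sequenced. For binding signal, each hexamer's read frequency for a factor is divided by its frequency for the tag-only sample.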

ERF = target: T1, ERF (Homo sapiens, UniProt P50548 1-548)
T1 sequence: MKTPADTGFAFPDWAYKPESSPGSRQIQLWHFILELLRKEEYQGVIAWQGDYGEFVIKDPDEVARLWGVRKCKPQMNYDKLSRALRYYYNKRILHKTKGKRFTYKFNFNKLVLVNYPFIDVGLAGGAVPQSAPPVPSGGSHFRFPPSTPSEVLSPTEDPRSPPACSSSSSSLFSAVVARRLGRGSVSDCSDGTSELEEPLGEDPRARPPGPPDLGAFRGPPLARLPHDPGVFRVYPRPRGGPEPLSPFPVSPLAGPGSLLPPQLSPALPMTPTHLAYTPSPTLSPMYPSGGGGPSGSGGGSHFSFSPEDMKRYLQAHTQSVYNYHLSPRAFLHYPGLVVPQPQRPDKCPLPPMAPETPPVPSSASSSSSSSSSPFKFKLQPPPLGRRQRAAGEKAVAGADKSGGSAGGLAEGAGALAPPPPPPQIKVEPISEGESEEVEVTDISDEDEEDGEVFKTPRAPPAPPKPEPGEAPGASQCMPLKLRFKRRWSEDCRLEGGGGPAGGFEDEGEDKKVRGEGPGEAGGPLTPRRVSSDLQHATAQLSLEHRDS
Outline: as §1

ETV3L = target: T2, ETV3L (Homo sapiens, UniProt Q6ZN32 1-361)
T2 sequence: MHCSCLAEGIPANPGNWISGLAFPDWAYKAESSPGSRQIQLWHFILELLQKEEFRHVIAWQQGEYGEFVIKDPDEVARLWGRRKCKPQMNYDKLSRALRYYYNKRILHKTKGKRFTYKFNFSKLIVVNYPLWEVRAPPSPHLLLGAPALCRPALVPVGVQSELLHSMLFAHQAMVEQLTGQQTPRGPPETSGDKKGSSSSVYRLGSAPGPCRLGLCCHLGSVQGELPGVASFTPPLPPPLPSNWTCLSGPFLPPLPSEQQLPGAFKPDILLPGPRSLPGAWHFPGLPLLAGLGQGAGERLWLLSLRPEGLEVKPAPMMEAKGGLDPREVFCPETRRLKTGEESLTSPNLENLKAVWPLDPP
Outline: as §1

ETS2 = target: T3, ETS2 (Homo sapiens, UniProt P15036 1-469)
T3 sequence: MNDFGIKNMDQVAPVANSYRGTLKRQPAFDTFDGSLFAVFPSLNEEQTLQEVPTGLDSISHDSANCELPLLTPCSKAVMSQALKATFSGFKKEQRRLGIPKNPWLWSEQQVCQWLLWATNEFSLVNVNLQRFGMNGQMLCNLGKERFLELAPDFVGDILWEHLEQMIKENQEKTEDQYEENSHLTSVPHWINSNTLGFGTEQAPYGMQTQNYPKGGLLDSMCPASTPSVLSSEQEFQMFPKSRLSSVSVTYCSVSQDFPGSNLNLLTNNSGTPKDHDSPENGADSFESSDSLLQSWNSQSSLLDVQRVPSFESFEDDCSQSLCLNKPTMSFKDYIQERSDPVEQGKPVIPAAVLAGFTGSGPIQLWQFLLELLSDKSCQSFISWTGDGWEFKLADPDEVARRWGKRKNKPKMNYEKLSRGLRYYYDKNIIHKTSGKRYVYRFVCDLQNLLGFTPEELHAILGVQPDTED
Outline: as §1

SPDEF = target: T4, SPDEF (Homo sapiens, UniProt O95238 1-335)
T4 sequence: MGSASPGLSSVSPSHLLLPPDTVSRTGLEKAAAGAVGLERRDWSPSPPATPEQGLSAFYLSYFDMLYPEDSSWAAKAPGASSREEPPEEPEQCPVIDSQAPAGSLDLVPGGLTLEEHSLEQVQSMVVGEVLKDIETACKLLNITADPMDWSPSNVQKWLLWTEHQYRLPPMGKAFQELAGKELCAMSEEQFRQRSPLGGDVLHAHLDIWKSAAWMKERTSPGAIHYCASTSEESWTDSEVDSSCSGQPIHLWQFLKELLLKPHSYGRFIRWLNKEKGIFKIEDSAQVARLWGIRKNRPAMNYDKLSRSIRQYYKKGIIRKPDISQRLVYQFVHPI
Outline: as §1

ETV7 = target: T5, ETV7 (Homo sapiens, UniProt Q9Y603 1-341)
T5 sequence: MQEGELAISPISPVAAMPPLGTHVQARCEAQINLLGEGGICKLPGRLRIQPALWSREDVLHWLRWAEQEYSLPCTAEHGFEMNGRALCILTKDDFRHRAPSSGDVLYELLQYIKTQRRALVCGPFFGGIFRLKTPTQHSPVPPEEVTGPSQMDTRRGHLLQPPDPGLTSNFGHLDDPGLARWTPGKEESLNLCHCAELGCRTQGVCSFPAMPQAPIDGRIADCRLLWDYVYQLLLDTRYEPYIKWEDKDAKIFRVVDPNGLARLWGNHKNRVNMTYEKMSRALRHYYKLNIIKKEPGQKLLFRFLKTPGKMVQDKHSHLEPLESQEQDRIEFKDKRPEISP
Outline: as §1

ELF5 = target: T6, ELF5 (Homo sapiens, UniProt Q9UKW6-2 1-255)
T6 sequence: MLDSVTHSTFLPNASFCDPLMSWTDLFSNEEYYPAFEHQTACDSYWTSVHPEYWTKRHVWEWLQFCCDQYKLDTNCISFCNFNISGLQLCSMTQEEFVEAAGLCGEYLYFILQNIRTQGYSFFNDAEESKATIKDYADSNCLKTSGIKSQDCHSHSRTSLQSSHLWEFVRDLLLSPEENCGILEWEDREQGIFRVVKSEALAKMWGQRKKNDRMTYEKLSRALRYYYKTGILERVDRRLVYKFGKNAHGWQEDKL
Outline: as §1

ETV3 = target: T7, ETV3 (Homo sapiens, UniProt P41162-2 1-143)
T7 sequence: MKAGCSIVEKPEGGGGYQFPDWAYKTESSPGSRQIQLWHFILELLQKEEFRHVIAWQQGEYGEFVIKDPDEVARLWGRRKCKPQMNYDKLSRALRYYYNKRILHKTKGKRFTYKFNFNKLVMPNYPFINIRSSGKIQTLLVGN
Outline: as §1

ETV6 = ETV6 (Homo sapiens, UniProt P41212 1-452)
Outline: as §1

Chain of ETV1 (P50549 whole entry, the tested form may be a part): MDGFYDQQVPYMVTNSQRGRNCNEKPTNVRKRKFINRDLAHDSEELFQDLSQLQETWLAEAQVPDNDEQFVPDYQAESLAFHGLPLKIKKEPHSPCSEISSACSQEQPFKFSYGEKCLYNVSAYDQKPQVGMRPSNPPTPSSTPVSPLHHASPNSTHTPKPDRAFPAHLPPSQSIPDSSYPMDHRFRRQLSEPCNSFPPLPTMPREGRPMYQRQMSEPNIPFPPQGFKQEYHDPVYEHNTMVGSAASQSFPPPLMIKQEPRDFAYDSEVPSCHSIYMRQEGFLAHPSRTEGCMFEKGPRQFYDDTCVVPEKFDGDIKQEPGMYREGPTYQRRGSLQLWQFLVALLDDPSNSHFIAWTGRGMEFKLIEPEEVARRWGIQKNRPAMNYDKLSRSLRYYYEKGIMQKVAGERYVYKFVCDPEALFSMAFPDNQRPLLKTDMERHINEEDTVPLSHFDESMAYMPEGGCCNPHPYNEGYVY
Chain of ETV6 (P41212 whole entry): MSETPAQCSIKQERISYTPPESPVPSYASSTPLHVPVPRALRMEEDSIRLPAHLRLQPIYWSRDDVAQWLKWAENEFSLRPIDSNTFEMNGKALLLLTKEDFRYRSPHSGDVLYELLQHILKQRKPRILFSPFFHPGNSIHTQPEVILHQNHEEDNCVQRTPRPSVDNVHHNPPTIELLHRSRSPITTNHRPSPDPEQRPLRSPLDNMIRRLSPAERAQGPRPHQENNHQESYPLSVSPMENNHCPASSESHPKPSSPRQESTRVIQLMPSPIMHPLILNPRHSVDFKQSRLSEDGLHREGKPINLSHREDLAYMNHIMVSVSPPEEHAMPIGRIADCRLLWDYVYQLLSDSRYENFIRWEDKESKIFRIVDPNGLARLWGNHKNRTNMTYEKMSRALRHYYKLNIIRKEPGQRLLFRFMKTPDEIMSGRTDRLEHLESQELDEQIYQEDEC

Sequence: GAATAA
- binding signal (ETV1): 1.03 fold enrichment (6-mer frequency, TF over GST control)
- binding signal (ERF): 1.23 fold enrichment (6-mer frequency, TF over GST control)
- binding signal (ETV3L): 1.15 fold enrichment (6-mer frequency, TF over GST control)
- binding signal (ETS2): 1.09 fold enrichment (6-mer frequency, TF over GST control)
- binding signal (SPDEF): 1.09 fold enrichment (6-mer frequency, TF over GST control)
- binding signal (ETV7): 1.07 fold enrichment (6-mer frequency, TF over GST control)
- binding signal (ELF5): 1.05 fold enrichment (6-mer frequency, TF over GST control)
- binding signal (ETV3): 1.06 fold enrichment (6-mer frequency, TF over GST control)
- binding signal (ETV6): 1.16 fold enrichment (6-mer frequency, TF over GST control)
